Source: PubChem
ERK EGF block: inhibitors of EGF-stimulated ERK signaling pathway; HEK293-V1b, EGF-stimulated phospho-ERK AlphaScreen; Potency, µM (top dose mostly 11.5 µM), without a hit: top-dose activity change, negative = inhibition, usual class: inhibitors; 130,000 tested, 0.41% active; AID 1454;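 further: plate controls were stimulated vehicle wells for no effect and unstimulated vehicle basal for full effect; nearly all actives have a fitted effect of over 55% in size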
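Phospho-ERK1/2 measured by AlphaScreen (SureFire) after 5 min 25 nM EGF stimulation of V1b-expressing HEK293 cells preincubated 30 min at 37C with titrated compounds; data scaled to DMSO and EGF controls, Hill-fitted AC50.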
IMPase Li inh: membrane-permeable IMPase blocker, potentiated with lithium. CHO-M1 cells, IP1 TR-FRET (IP-One), carbachol + lithium. 210,000 tested, 0.35% active. Potency, µM (doses to about 59.4 µM), inactives show at the highest dose activity, negative = IMPase inhibition, actives largely listed as inhibitors;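 further: IP1 builds up when IMPase is blocked and the TR-FRET signal falls; plate controls were basal vehicle for no effect and high inhibitor control for full effect; nearly all actives have a fitted effect of over 50% in size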
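Test compounds were applied to CHO-M1 cells previously cultured for 16–30 h at 2000 per well. A small lithium amount accompanied them; after 30 min at 37C, IP1 was quantified by TR-FRET.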
NPSR antag: neuropeptide S receptor (human) antagonism, cAMP; Q6W5P4; CHO-NPSR cells, cAMP TR-FRET, antagonist mode; Potency, µM (series often up to 38.3 µM), for inactives: at the top dose activity change, negative = inhibition, most hits filed as inhibitors; 220,000 tested, 1% active; AID 1461; further: nearly all actives have a fitted effect of over 50% in size
Target sequence (Q6W5P4 whole entry, looked up): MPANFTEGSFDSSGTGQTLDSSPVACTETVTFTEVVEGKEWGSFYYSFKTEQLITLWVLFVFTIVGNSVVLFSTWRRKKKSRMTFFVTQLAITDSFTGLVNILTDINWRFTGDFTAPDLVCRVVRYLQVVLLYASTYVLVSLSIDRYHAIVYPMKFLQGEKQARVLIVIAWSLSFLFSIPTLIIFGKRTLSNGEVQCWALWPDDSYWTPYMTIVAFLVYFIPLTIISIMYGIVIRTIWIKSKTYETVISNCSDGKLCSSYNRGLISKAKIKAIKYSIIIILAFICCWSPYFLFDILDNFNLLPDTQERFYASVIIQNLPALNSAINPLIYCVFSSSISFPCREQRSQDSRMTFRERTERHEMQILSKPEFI
Luc counter: blocks Kinase-Glo luciferase, a counter-screen artifact. 200,000 tested, 0.28% active. AID 1379. Kinase-Glo luciferase, ATP luminescence, 8 min. Potency, µM (titrated, usually from 38.3 µM), for inactives: at the top dose activity change, negative = inhibition, usual class: inhibitors; further: nearly all actives have a fitted effect of over 60% in size
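Inhibition of Kinase-Glo luciferase light generation was assessed at 10 uM ATP in pH 7.2 imidazole buffer, with luminescence measured after eight minutes at ambient temperature.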
* marks the source's active call; other numbers are inactive results; ? = inconclusive; / = no result shown; [ ] = another dose, or the depositor's remark. In the library only some 1.1% were active in any assay of this set; here they are far more common. The call rests on the fitted dose curve; in most records, active means well fitted curve in the direction sought with a large enough effect; inconclusive means small, poorly fitted or top-dose-only effect, or another doubt; inactive means no such curve, though single readings can be large; an effect the other way counts as inactive or inconclusive. Unless noted, on the % scale 0 is the no-effect control and ±100 the full control effect; potency means the concentration at half of the fitted maximal effect.

SMILES	ERK EGF block	IMPase Li inh	NPSR antag	Luc counter
CCOC(=O)CC1=NN(c2ccccc2)C(=O)/C1=C\c1ccc(N(C)C)cc1	25µM*	11%	2%	-14%
Cc1cccc(NC(=O)/C=C/c2cccs2)n1	/	-5%[38.3 µM]	-19%[46.1 µM]	13µM*
C=CCCCCCC	/	-7%	/	/
O=C(NNc1ccc(C(F)(F)F)cc1[N+](=O)[O-])c1ccc(NS(=O)(=O)c2ccc(F)cc2)cc1	9%	51%	10µM*	?
COc1ccc(-c2nc(-c3ccccn3)ncc2S(C)(=O)=O)cc1	-1%	-10%	3%	0%
C=C(C(=O)c1ccccc1)C(C)C(=C)C(=O)c1ccccc1	-1%	5%	10µM*	1%
COC(=O)C1=C(C(=O)OC)[C@@H]2N(Cc3ccccc3)c3ccccc3[C@@]23C[C@@H](C(=O)OC)N(S(=O)(=O)c2c(C)noc2C)C3=N1	/	10%	/	-6%[7.66 µM]
COC(=O)C1=C(C)N=c2s/c(=C/c3cccs3)c(=O)n2C1c1cccs1 (centres undefined)	/	13%[38.3 µM]	-7%[46.1 µM]	0%
COc1ccc(C)c2sc(=NC(=O)c3ccccc3)n(C)c12	/	35%[38.3 µM]	4%[46.1 µM]	13µM*
O=C(O)c1ccccc1CN1CCC[C@@H](C(=O)O)C1	/	8%	/	-2%[7.66 µM]
Cc1nc(N(C)C)c2sc(=S)n(C)c2n1	/	4%[38.3 µM]	10%[46.1 µM]	-3%
CC(=O)N(C1=C(Cl)C(=O)c2ccccc2C1=O)C1CCCCC1	25µM*	/	6.3µM*	/
CC1=NNC(=O)/C1=C\c1cn(-c2ccccc2)nc1-c1cccs1	?	20%	10µM*	2%
COc1nc(C)nc2c1sc(=S)n2C	/	22µM*	0%[46.1 µM]	-8%
c1cncc(CSc2ncnc3nc[nH]c23)c1	/	-10%	/	-1%[7.66 µM]
CCN1/C(=C/C(C)=C/c2sc3ccccc3[n+]2CC)Sc2ccccc21	18µM*	18%	?	?
CC(C)C[C@@H](CC(=O)N[C@@H](CCCN)CC(=O)N[C@@H]1CCCC[C@H]1C(=O)N[C@H](CC(=O)N[C@@H](CCC(=O)O)CC(=O)O)Cc1ccccc1)NC(=O)[C@@H]1CNCC[C@H]1N	3%	15%	/	0%
O=C(COc1ncnc2c(Cl)cc(Cl)cc12)N1CCCCC1	/	-7%[38.3 µM]	-4%[46.1 µM]	0%
COc1ccc(N2CCN(c3ccc(NC(=O)c4ccc5c(c4)OCO5)cc3C#N)CC2)cc1	/	?	5µM*	-1%
COc1ccc(-c2cc(-c3ccccc3)nc(SCC(=O)Nc3ncc(C)s3)c2C#N)cc1	-6%	-1%	-21%	-2%
COc1ccc(NC(=O)c2cccc([N+](=O)[O-])c2)cc1	17%	4%	13%	?
c1ccc(N2CCN(Cc3ccnc4ccccc34)CC2)cc1	/	32%[38.3 µM]	28%[46.1 µM]	1%
CC(C)(C)Cn1nc(-c2ccc(Cl)cc2)c2c(N)ncnc21	13%	-3%	/	0%
OCc1ccc(-c2ccc(-c3ccc(CO)s3)o2)s1	/	-4%	/	2%[39.9 µM]
O=C1c2cccc3c([N+](=O)[O-])ccc(c23)C(=O)N1c1nccs1	/	48%[38.3 µM]	10µM*	-4%
SMILES	ERK EGF block	IMPase Li inh	NPSR antag	Luc counter
Cc1ccc(N2CCN(CCC(=O)O)CC2)cc1	/	-6%	/	-4%[7.66 µM]
Nc1ccccc1N=Nc1c(S(=O)(=O)O)cc2cc(S(=O)(=O)O)cc(O)c2c1O	/	0%	/	-11%[7.66 µM]
CSC(SC)=C(C#N)C(=O)c1ccccc1	25µM*	/	?	/
O=c1[nH]c(SCc2nc3ccccc3n2Cc2ccccc2)nc2ccccc12	/	7.9µM*	-3%[46.1 µM]	-1%
Cc1sc2ncnc(SCC(=O)N(C)C3CCS(=O)(=O)C3)c2c1C (centres undefined)	-1%	6%	2%	0%
O=C(N/N=C/c1cc2c(cc1Br)OCO2)c1ccccn1	-4%[57.5 µM]	/	7%	/
Fc1ccc(CSc2nc3ncc(Br)cc3[nH]2)cc1	/	14µM*	?	-3%
FC(F)(F)c1cc(-c2ccccc2)nc(N2CCCCCC2)n1	/	37%[38.3 µM]	-1%[46.1 µM]	1%
COc1ccc(-c2noc(-c3ccc4c(c3)OCO4)n2)cc1	/	?	-8%[46.1 µM]	-6%
Cc1cc(=O)[nH]c(N=N/C(=N/Nc2ccc(O)cc2)c2ccccc2)n1	/	121%[38.3 µM]	-36%[46.1 µM]	7.9µM*
COCCCN1C(=O)C(=O)/C(=C(/O)c2ccc(OC)cc2C)C1c1cccnc1 (centres undefined)	/	?	12%[46.1 µM]	-2%
OC(CNCC1CCCO1)Cn1c2ccc(Cl)cc2c2cc(Cl)ccc21 (centres undefined)	/	1%[38.3 µM]	?	-6%
CN(CC(=O)O)Cc1c(O)c(Cl)cc(Cl)c1Cl	/	-3%	/	0%[7.66 µM]
O=C(O)c1cccc(Nc2cc(Cl)c3nonc3c2[N+](=O)[O-])c1	0%	-2%	5%	-1%
COc1ccc2c(c1)[N+](=O)C(/C(C)=N/NC(N)=S)=C(C)[N+]2=O	/	-1%	/	-5%[7.66 µM]
C[C@@]12CCC(=O)C=C1C=CC1C2CC[C@]2(C)C1CC[C@@]21CCC(=O)O1 (some centres undefined)	14%	20%	/	-3%
COc1ccccc1OCCN1CSC(=S)N(C)C1	0%	7%	3.2µM*	-4%
COc1cc2ncnc(NCc3ccccc3Cl)c2cc1OC	1.3µM*	?	-32%	2%
CCN(CC)CCCNC(=O)c1ccc(Cc2nc3ccccc3[nH]2)cc1	/	/	/	-1%
CC(=O)/C(=C/c1ccccc1)C(=O)Nc1ccccc1C	-6%	14%	-55%	3%
O=C(Nc1nc2ccccc2s1)c1cnccn1	/	7%[38.3 µM]	-6%[46.1 µM]	7.9µM*
COc1cccc2sc(Nc3nc(-c4ccccn4)cs3)nc12	/	/	1µM*	/
O=C(CSc1nc2nc(-c3cccs3)cc(C(F)(F)F)c2c(=O)[nH]1)NCc1ccco1	/	8.9µM*	11%[46.1 µM]	0%
O=C(O)c1c(Cl)c(Cl)c(Cl)c(Cl)c1-c1c2cc(I)c(=O)c(I)c-2oc2c(I)c(O)c(I)cc12	/	?	/	13µM*
O=C[C@@H]1CCCN1C(=O)[C@@H]1CCCN1C(=O)OCc1ccccc1	/	11%	/	/
SMILES	ERK EGF block	IMPase Li inh	NPSR antag	Luc counter
FC(F)(F)c1cnc(Sc2nnc(-c3cccs3)n2CC2CCCO2)c(Cl)c1 (centres undefined)	/	27%[38.3 µM]	-20%[46.1 µM]	-3%
C=CCOC(=O)C1=C(C)NC(SCC)=C(C#N)C1c1ccc(Cl)cc1 (centres undefined)	/	11%[38.3 µM]	10µM*	-3%
CCOC(=O)C1(C)C(C(=O)OC)=C(c2ccc(OC)cc2)c2ccccc2N1C(=O)OC (centres undefined)	/	14%	/	-2%[39.9 µM]
O=C1C2C3C=CC(C3)C2C(=O)N1CCCCCCN1C(=O)C2C3C=CC(C3)C2C1=O (centres undefined)	12%	-9%	-33%	11µM*
CC(C)(C)OC(=O)COc1cc(O)c2c(=O)cc(-c3ccccc3)oc2c1	/	/	-28%[46.1 µM]	/
CC[C@@H]1CC(=O)N(SC[C@H](N)C(=O)O)C1=O	/	-1%	/	-3%[7.66 µM]
CC1=NN(c2ccccc2)C(=O)/C1=C\C=C1\N(C)c2ccccc2C1(C)C	16µM*	9%	-39%	-12%
c1ccc(-c2ccc(-c3ccccn3)nn2)nc1	/	-6%[38.3 µM]	-8%[46.1 µM]	10µM*
N/C(=N\OC(=O)c1ccc2ccccc2c1)c1ccccn1	-2%	0%	-1%	11µM*
